Source: the supplement of paper PMC4237247

The compounds below were run on HeLa (assay: percent cells in G2/M phase; higher = more G2/M arrest). Conditions: 10 µM; 20 h; hit class: G1-phase inhibitor.
Description: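 HTS of 79,827 drug-like compounds at 10 uM. HeLa cells in 384-well plates were treated for 20 h, fixed, stained with Vybrant DyeCycle Green and scanned on an Acumen eX3 cytometer to give per-well cell cycle profiles (% cells in each phase). The plate Z' was 0.51. Only hits are listed: G1 hits >4 SD and S hits >5 SD from the mean.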

| SMILES | percent cells in G2/M phase |
| --- | --- |
| CNC1CC2OC(C)(C1OC)n1c3ccccc3c3c4c(c5c6ccccc6n2c5c31)C(=O)NC4 (centres undefined) | 3.24% |
| C[C@@H]1C[C@@H]([C@H](O)CC2CC(=O)NC(=O)C2)C(=O)[C@@H](C)C1 [Cycloheximide] | 11.8% |
| C[C@@H]1O[C@@H](O[C@H]2C[C@@H](O)[C@]3(CO)[C@H]4[C@H](O)C[C@]5(C)[C@@H](C6=CC(=O)OC6)CC[C@]5(O)[C@@H]4CC[C@]3(O)C2)[C@H](O)[C@H](O)[C@H]1O | 12.2% |
| C[C@@]12C(=O)OC(=O)[C@]1(C)[C@H]1CC[C@@H]2O1 | 12% |
| CNc1ccc2oc(C[C@H]3O[C@@]4(CC[C@H]3C)O[C@H]([C@H](C)C(=O)c3ccc[nH]3)[C@H](C)C[C@H]4C)nc2c1C(=O)O | 5.98% |
| C/C=C(/C)C(=O)O[C@H]1C(C)=C2[C@H]([C@@H]1OC(=O)CCCCCCC)[C@@](C)(OC(C)=O)C[C@H](OC(=O)CCC)[C@@]1(O)[C@H]2OC(=O)[C@@]1(C)O | 9.52% |
| C/C(=C\c1ccc(Cl)cc1)[N+](=O)[O-] | 2.17% |
| CC(C)(C)c1cc(C=C(C#N)C#N)cc(C(C)(C)C)c1O | 12.3% |
| O=[N+]([O-])c1ccc(NCCO)c2ncccc12 | 23.7% |
